Source: the supplement of paper PMC11417369
± gives the standard deviation of the averaged measurements. Over roughly 25,000 sequences, “ln(normalized median fluorescence intensity)” has its median near 10; the highest 2% begin near 12. The entries come from a sample that favours the highest values as a whole.

Each sequence was assayed on PfAP2-G AP2 domain (GST-tagged) (assay: gcPBM binding intensity (ln(normalized median fluorescence intensity)); higher = stronger DNA binding).
Summary of the method: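 GST-fused DNA-binding domains of P. falciparum, expressed in E. coli, were applied at about 25 μg on average for 1 h to an Agilent 4 × 180k array of primer-extended double-stranded 36-bp intergenic genomic probes and negative controls. Binding intensity is the highest Masliner-normalised natural-log median intensity across replicate spots of either probe orientation, measured with Alexa488 anti-GST antibody and a 488 nm scan.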

Sequence | gcPBM binding intensity (ln)
GATATAATTATGTGTACACAATTTTTTTTTTTTTTT [CACACA_site4501] | 11.7 ± 0.87
GAAAGAATAAAATTTACACACATATATATATACATA [CACACA_site2250] | 9.745 ± 0.035
TATATACACATATATAAACACACAAAAAAAAAAAAA [CACACA_site8626] | 9.89 ± 0.48
AAATCATATTCTTATTTTATTTTTTTTATTTTTTAT [XGTACX_negctrl_site166] | 9.55 ± 0.17
AAGTATAAAAAAAGGCGTACAAAAAAAAAAAAAAAA [XGTACX_site7309] | 11.7 ± 0.9
AATAAATAAATATATACACACATATATCTGTACATA [CACACA_site9034] | 10.9 ± 0.67
ATATATATATACATATGTACATATATATTTATACAT [XGTACX_site2463] | 11 ± 0.58
AAAGACAAAAGGAATTGTACATAATATATAAAATAT [XGTACX_site2923] | 10.8 ± 0.54
AAACGTGCGTATATGTGTACGCATATATATATATAT [XGTACX_site5252] | 11.6 ± 1
AACAAATACGGACACACACACACACTAGAAAAAAAA [CACACA_site4442] | 11.4 ± 0.86
TATATATTTTGTGTCTGTACACATATTATTAATTCC [XGTACX_site7507] | 11.4 ± 1
TCTTTTAAACAGTACACACACACATATATATATATA [CACACA_site924] | 11.2 ± 0.69
AAAATTATTAAATATGTACACACGTACATTTTATAA [CACACA_site8750] | 11.6 ± 0.88
CTTTTGCCCAAAAAGGTACACACCACAATGTACATA [CACACA_site809] | 11.6 ± 0.91
TCCCACTGTTATATTGAAAAAAAAAAAAAAAAAAAA [TGCATGCA_negctrl_site288] | 9.82 ± 0.5
ATTTTATTAATTTGGTGTACTTAATTTATATTTTTC [XGTACX_site4947] | 11.6 ± 0.92
ACATATATATATATGTGTACATATTTATACAACAAT [XGTACX_site6660] | 11.6 ± 0.78
TAGTTTTCTTAAAGATGTACTTATTAAAAATAAACT [XGTACX_site1001] | 11.3 ± 1.1
TTTTACTCTTAAAATAATAAAAAATATTCACATTTA [CACACA_negctrl_site1508] | 9.63 ± 0.085
TAATATATTTATAAGTGTACACATTATATAAATCCC [XGTACX_site8875] | 11.7 ± 0.74
TAAAATATACAAATTTGTACATATATATGTATGTAT [XGTACX_site1127] | 10.9 ± 0.38
TTTCATGTTTTAAAGTGTACATAAATATATTATATG [XGTACX_site3367] | 11.5 ± 0.89

Sequence | gcPBM binding intensity (ln)
GAGTTAATATTTAAAAGTACAAGATGAATGTAAAAA [XGTACX_site5810] | 11.3 ± 0.78
ACAAAATTTACAAAATGTACAAAGTATGTGTTTTAT [XGTACX_site6462] | 10.7 ± 0.36
ACAATAAAGAAGTGTACACATATATCAATAAAAAAA [CACACA_site5228] | 11.6 ± 0.95
ATATGATCATTTTATCATTTTGCTTTTTCTTTTTTT [CACACA_negctrl_site1325] | 9.4 ± 0.42
ATGTAGGTTAATTATTGTACGTAGGGGGTGTATATT [XGTACX_site3973] | 11.8 ± 1.2
TATTTTTACCCATAAAGTACACATAAATATAAAATA [XGTACX_site177] | 11.5 ± 1
AAAAAAAATGAAAGGTGTACACATACAAACATAGAA [XGTACX_site3517] | 11.7 ± 0.88
AAAAAAAAAAAAAAAACACACAATAAAGTAAAATTT [CACACA_site135] | 10.15 ± 0.049
ATTTATATTTAATATACACACATTATTTTTTTATAT [CACACA_site574] | 9.955 ± 0.021
ATGTGTTGGGAAAAGGCATGCACTTTTTTTTTTTTT [TGCATGCA_site707] | 10.2 ± 0.11
TTATACATAAATTTTGTACACACAAAAAAAAAAAAG [CACACA_site8374] | 11.2 ± 0.87
TTATTTTCAAAATGTTGTACACACAAAAAAAAAAAA [XGTACX_site3151] | 11.4 ± 0.93
TATATTACTTTGTGTTGTACGGAAATATATATATAT [XGTACX_site4309] | 11.3 ± 0.94
ATATATATATATATTTGTACGTATTATGTATTTTTT [XGTACX_site3530] | 11.5 ± 0.98
TATGATTTTAATGAAACACACAATTTTATGTTAATA [CACACA_site311] | 9.82 ± 0.11
TTACATGTACAAAAGTTGCACTTCATACACTTTTAT | 11.1 ± 0.61
AGAAATTTACAAATACGTACACACATATATATATAT [XGTACX_site3141] | 11.9 ± 1.4
TACATATTTTTTATATGTACATATTTTTTATGTGTA [XGTACX_site442] | 11.4 ± 0.77
TGTTTCTAAAAAAAAGGTACACATATATATAATATA [XGTACX_site3217] | 11.4 ± 0.93
AATGTTAAAAATGAAAGTACATGGAATTTATTATTT [XGTACX_site4095] | 11 ± 0.56
GAAAACAAAATGGTAACACACAAATGTAAATAGTAT [CACACA_site2113] | 10.14 ± 0.064
CAACACTTTCAAAAATGTACGTACAAATGTATTTTA [XGTACX_site6713] | 11.7 ± 0.76
